TRPV1 PAM = enhances activation of the human vanilloid receptor TRPV1; hit rate 0.02% among 320,000; AID 540277; potentiation, % at 8.33 µM; Q8NER1; TRPV1-expressing cells, Fluo-8 calcium influx, capsaicin EC20 potentiation; in the data active means potentiation above about 80%; inconclusive means between about 30% and that limit; further: 0% is about no effect
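Fluo-8 calcium influx in TRPV1-expressing cells, kinetic read (ex 480/em 520 nm). Compound added and read 3 min for agonist activity, followed by capsaicin at EC20 final and 2 min further read for enhancement.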
TRHR enhancer-1 = allosterically enhances the human TRH receptor; P34981; TRHR cells, fluo-8 calcium fluorescence, EC20 TRH enhancement; enhancement, % at 2 µM; hit rate 0.66% among 360,000; in the data active means enhancement above about 30%; further: 0% is about no effect
Target sequence (P34981 whole entry, looked up): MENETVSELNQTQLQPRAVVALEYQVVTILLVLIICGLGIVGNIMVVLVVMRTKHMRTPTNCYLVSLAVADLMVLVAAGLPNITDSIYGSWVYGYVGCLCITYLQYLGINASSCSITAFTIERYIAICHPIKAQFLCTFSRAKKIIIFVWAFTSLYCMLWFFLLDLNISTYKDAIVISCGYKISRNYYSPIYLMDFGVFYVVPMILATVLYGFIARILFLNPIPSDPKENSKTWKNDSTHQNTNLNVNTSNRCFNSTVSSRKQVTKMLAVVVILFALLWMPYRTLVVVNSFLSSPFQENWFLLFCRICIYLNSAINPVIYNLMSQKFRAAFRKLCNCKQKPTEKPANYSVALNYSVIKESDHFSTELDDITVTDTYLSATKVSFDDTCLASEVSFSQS
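Enhancer read-out: after compound pinning and an initial kinetic agonist-mode read, an EC20 of TRH (10 nM final) was injected and fluo-8 calcium signal (Ex 480/Em 530) followed at 1 s/cycle for 100 cycles in TRHR-expressing cells.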
TRPV1 agonist = human TRPV1 agonism. hit rate 0.19% among 320,000. TRPV1-expressing cells, Fluo-8 calcium influx, agonist mode. Q8NER1. activation, % at 8.33 µM; in the data active means activation above about 80%; inconclusive means between about 30% and that limit; further: 0% is about no effect
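Cells expressing TRPV1 were dye-loaded with Fluo-8 and read kinetically: 10 s baseline, 3 min after compound (agonist portion), then 2 min after EC20 capsaicin (allosteric enhancer portion). Calcium-bound dye fluorescence at 480/520 nm.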
TRPML1 ag = human mucolipin-1 channel agonism. Q9GZU1. TRPML1-expressing cells, Ca2+ dye fluorescence, FDSS. activation, % (test concentration not listed). hit rate 0.12% among 410,000. AID 624414; in the data active means activation above about 50%; inconclusive means mostly about 30% to 49%; further: 0% is about no effect
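Tetracycline-induced TRPML1-DL cells are seeded and incubated overnight before loading with a no-wash Ca2+ dye and quencher. Agonist activity is taken from the 110 s fluorescence read following compound pin-transfer on an FDSS, before EC80 54-4 challenge.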
TRHR agonist-1 = agonists of human TRH receptor; P34981; TRHR cells, calcium flux fluo-8, FDSS agonist mode; activation, % at 2 µM; hit rate 0.18% among 360,000; AID 493084; in the data active means activation above about 30%; further: 0% is about no effect
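TRHR-expressing cells, plated overnight in medium with 10% serum, were loaded with fluo-8 calcium dye at room temperature. After a 10 s baseline, library compound was pin-added and calcium release was recorded kinetically (ex 480/em 530) as agonist response.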
TRPML1 inh = inhibitors of human TRPML1 channel; Q9GZU1; TRPML1-inducible cells, Ca2+ dye fluorescence, FDSS; active compounds read low; inhibition of EC80 agonist-evoked calcium signal; activity change, negative = inhibition, % (test concentration not listed); hit rate 0.02% among 390,000; in the data active means activity change below about -50%; inconclusive means between about -30% and that limit;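 further: stimulus is agonist 54-4 at its EC80 concentration; on the % scale 0 is the no-effect control and ±100 the full control effect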
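TRPML1-DL cells, Tet-induced overnight (~16 h, 37 °C) at 1,500 cells/well, were loaded with Ca8 no-wash dye plus quencher for 45-90 min at room temperature. Compounds were pinned during FDSS kinetic reading; agonist 54-4 at EC80 (4 uM final) then added.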
TRHR enhancer-2 = human TRH receptor allosteric enhancement confirmation | TRH receptor cell assay, enhancer confirmation qHTS | activity change, negative = inhibition, % at 46.1 µM | shares compounds with TRHR enhancer-1 | 970 tested, under 10 active;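 further: compound effect scored on response to added TRH at EC20 of 10 nM; 0% is about no effect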
TRHR agonist-2 = human TRH receptor agonism confirmation; hit rate 8% among 970; Potency, µM (top dose mostly 46.1 µM), for the others: top-dose activation, usual class: activators; AID 493078; shares compounds with TRHR enhancer-1; TRHR-expressing cells, agonist activation read-out; further: potency means the concentration at half of the fitted maximal effect; 0% is about no effect; nearly all actives have a fitted effect of over 75% in size
* = called active by the depositor; ? = inconclusive; / = not tested or not shown. Shown are actives, neighbours in structure and some others; about 0.99% of the full set was active somewhere. Unless noted, the call rests on the fitted dose curve; in most records, active means well fitted curve in the direction sought with a large enough effect; inconclusive means small, poorly fitted or top-dose-only effect, or another doubt; inactive means no such curve, though single readings can be large; an effect the other way counts as inactive or inconclusive.

SMILES	TRPV1 PAM	TRHR enhancer-1	TRPV1 agonist	TRPML1 ag	TRHR agonist-1	TRPML1 inh	others
O=c1[nH]c(=O)n(C2CCCCC2)c(O)c1/C=C/C=Nc1ccccc1	9	17	?	?	63*	-15
CC1CCCN(c2ccc(C(=O)N3CCC4(CC3)OCCO4)cc2[N+](=O)[O-])C1 (configuration not stated)	-9	5	?	0	0	-3
CC(=O)NCC(N)C(=O)c1ccc(C)cc1 (configuration not stated)	/	/	/	0	/	/
CC1Cc2ccccc2CN1 (configuration not stated)	/	/	/	0	/	/
O=C1NC(=S)N(Cc2ccco2)C(=O)/C1=C\c1cccs1	-7	51*	-1	/	2	/
CCC1(C)OC(c2ccccc2)=C/C(=C/C=C2C(=O)NC(=O)NC2=O)O1 (configuration not stated)	-16	-4	?	28	41*	0	TRHR enhancer-2=-3;TRHR agonist-2=?
N#CC1=C(N)Oc2c(c(=O)oc3ccccc23)C1c1ccncc1 (configuration not stated)	-3	9	0	1	0	14
C[N+](C)(C)CCOC(=O)CBr	0	5	-1	0	0	1
CCOC(=O)c1cc(CC)sc1/N=C/C1C(=O)NC(=S)NC1=O	?	33*	-2	-1	0	0
CCCCCn1c(N)c(C(=O)NCCN2CCOCC2)c2nc3ccccc3nc21	-5	0	-2	-1	1	13
O=C(CN1CCCC2CCCCC21)c1ccc(I)cc1 (configuration not stated)	/	/	/	-1	/	/
CCOC(=O)c1cc(CC)sc1/N=C/c1c(O)[nH]c(=S)[nH]c1=O	8	4	0	0	2	11
O=c1[nH]/c(=C\c2ccc(N(CCCl)CCCl)cc2)c(=O)[nH]/c1=C\c1ccc(N(CCCl)CCCl)cc1	/	/	/	3	/	/
O=C1NC(=O)N(c2cccc(Cl)c2)C(=O)/C1=C\c1ccc(Sc2nc3ccccc3[nH]2)o1	-1	22	15	22	47*	-2	TRHR enhancer-2=7;TRHR agonist-2=?
CN(C)c1nc(-c2ccccc2)[n+](C)s1	0	-1	1	0	0	4
CC(=O)OCC[N+](C)(C)C	-34	-4	?	3	36*	-1
COC(=O)C1=C(c2cccc(OCc3ccccc3)c2)C[C@@H]2CC[C@H]1N2C(=O)NCc1ccccc1C(F)(F)F	9	34*	-7	2	1	2
O=[N+]([O-])c1ccc(NC2CCCC2)c2ccncc12	12	35*	4	1	-1	3
Cc1c(C(c2ccc(Br)cc2)c2c(O)c3ccccc3oc2=O)c(=O)n(-c2ccccc2)n1C (configuration not stated)	14	-5	1	1	0	14
C[C@H]1OC[C@@H](C[N+](C)(C)C)O1	-13	-2	28	4	41*	-7
O=C(NCCN1CCOCC1)c1ccc(Cl)nc1	2	1	-2	-1	75*	17	TRHR enhancer-2=5;TRHR agonist-2=0%
O=C1NC(=O)N(c2ccccc2)C(=O)/C1=C/c1ccc(Sc2ccccc2)o1	-5	-2	6	3	2	13
N#CC1=C(N)Oc2c(c(=O)sc3ccccc23)C1c1cccnc1 (configuration not stated)	-1	35*	-1	1	-1	44
CC(C(=O)c1ccccc1)N1C(=O)c2ccccc2C1=O (configuration not stated)	-1	0	23	0	-1	5
Cc1ccc(-c2nc(N3CCOCC3)s[n+]2-c2ccccc2)cc1	0	31*	-1	0	0	-1
SMILES	TRPV1 PAM	TRHR enhancer-1	TRPV1 agonist	TRPML1 ag	TRHR agonist-1	TRPML1 inh	others
CC(Cc1ccccc1)N1C(=O)c2ccccc2C1=O (configuration not stated)	-11	55*	6	2	0	-7	TRHR enhancer-2=-13;TRHR agonist-2=2%
NCC(=O)c1ccc(Cl)c(Cl)c1	/	/	/	0	/	/
Cc1ccccc1-c1nc(CS(=O)CC(=O)N2CCC3(CC2)OCCO3)c(C)o1 (configuration not stated)	9	42*	-3	-1	-1	0	TRHR enhancer-2=-4;TRHR agonist-2=-1%
O=C1/C(=C/c2ccc(N(CCCl)CCCl)cc2)Cc2ccccc21	/	/	/	73*	/	/
O=C1NC(=S)N(c2ccccc2)C(=O)/C1=C/c1ccco1	-23	-6	3	0	1	-22
Cc1cc(/C=C/c2cccc3sc(C)[n+](CCCCI)c23)ccc1N(CCCl)CCCl	/	/	/	14	/	/
c1ccc(CCN2CCCCC2)cc1	/	/	/	0	/	/
CCOc1cccc(N2C(=O)/C(=C/c3ccco3)C(=O)NC2=S)c1	-5	34*	3	0	1	32
Cc1cc(/C=C/c2ccnc3ccccc23)ccc1N(CCCl)CCCl	/	/	/	0	/	/
Cc1c(C(c2ccc(Cl)cc2Cl)c2c(O)c3ccccc3oc2=O)c(=O)n(-c2ccccc2)n1C (configuration not stated)	82*	-3	-4	1	0	22
O=C(CN1CC=C(c2ccccc2)CC1)NC(=O)NCc1ccccc1	-8	62*	13	0	-1	3	TRHR enhancer-2=?;TRHR agonist-2=3%
NCC(=O)c1ccc2ccccc2c1	/	/	/	0	/	/
O=[N+]([O-])c1ccc(NC2CCN(Cc3ccccc3)CC2)c2ccncc12	19	3	0	-1	0	-3
